Assay outcomes: PubChem BioAssay, National Center for Advancing Translational Sciences (NCATS)
15-hLO inh – blocks human 15-lipoxygenase activity; purified 15hLO-1, xylenol orange hydroperoxide absorbance; 74,000 tested, 1.4% active; Potency, µM (series often up to 57.1 µM), actives largely listed as inhibitors; also: nearly all actives have a fitted effect of over 55% in size
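Quantitative HTS in 25 mM Hepes pH 7.5 containing 0.01% Triton X-100: human 15hLO-1 at 40 nM, arachidonic acid at 50 uM, 6 min turnover. Product quantified via ferrous oxidation/xylenol orange, 573:405 nm absorbance ratio.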
Tau filament bind – binds recombinant human tau filaments; P10636; 71,000 tested, 2% active; Potency, µM (titrated, usually from 57.1 µM); recombinant tau filaments, thioflavin S fluorescence, 15 h; filaments grown with octadecylsulfate alongside compound; AID 596;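 also: actives lower thioflavin S fluorescence by blocking filaments or displacing dye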
Target sequence (P10636 whole entry, looked up): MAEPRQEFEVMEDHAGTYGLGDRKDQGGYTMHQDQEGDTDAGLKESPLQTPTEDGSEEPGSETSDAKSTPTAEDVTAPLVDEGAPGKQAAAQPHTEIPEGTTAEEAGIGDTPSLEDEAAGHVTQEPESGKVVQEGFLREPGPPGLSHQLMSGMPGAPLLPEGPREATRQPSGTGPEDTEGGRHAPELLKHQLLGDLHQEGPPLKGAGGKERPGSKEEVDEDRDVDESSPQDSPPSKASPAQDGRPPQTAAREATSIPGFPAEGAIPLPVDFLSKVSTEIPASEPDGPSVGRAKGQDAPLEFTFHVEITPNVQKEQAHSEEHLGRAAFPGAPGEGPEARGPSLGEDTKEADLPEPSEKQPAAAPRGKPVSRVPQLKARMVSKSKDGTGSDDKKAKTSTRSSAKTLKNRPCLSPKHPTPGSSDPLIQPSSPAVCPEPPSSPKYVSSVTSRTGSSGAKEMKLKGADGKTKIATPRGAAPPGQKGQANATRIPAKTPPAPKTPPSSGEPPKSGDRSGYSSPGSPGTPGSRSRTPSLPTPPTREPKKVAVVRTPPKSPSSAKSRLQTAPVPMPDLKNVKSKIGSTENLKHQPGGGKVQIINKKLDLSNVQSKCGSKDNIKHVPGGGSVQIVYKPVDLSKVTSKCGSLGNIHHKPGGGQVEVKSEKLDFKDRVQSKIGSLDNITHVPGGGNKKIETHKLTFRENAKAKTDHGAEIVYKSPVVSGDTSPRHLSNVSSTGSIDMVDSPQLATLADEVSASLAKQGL
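Read-out: ThS fluorescence, 450 nm excitation/510 nm emission; lower signal marks blocked filament formation or displaced dye. Tau at 1 uM with 30 uM ODS, 10 uM ThS, 5 mM DTT, 100 mM NaCl, 10 mM HEPES pH 7.4; 15 h, 37 C.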
HEK293 cAMP ctrl – parental HEK293 cAMP activation (counter-screen); Potency, µM (top dose mostly 57.1 µM), actives largely listed as activators; 73,000 tested, 2.5% active; parental HEK293 CNG cAMP sensor, membrane potential fluorescence; also: nearly all actives have a fitted effect of over 55% in size
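Counterscreen for endogenous-receptor signalling: CNG-channel HEK 293 cells report cAMP rise by membrane depolarization. After 60 min dye equilibration with 100 uM RO 20-1724, compounds incubated 30 min before bottom-read fluorescence at 590 nm.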
PK Bst – pyruvate kinase (B. stearothermophilus) modulation | Potency, µM | 51,000 tested, 1.2% active | AID 361 | purified pyruvate kinase, luminescence ATP production; ribose 5-phosphate activator present at AC10; in the data active = potency below about 11 µM; inconclusive = mostly about 12 µM to 25 µM;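 the screen sought inhibitors and activators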
FLuc inh – firefly luciferase inhibition. purified firefly luciferase, luminescence, 8 min. 72,000 tested, 2.2% active. P08659. Potency, µM (highest dose often 57.1 µM), usual class: inhibitors; also: nearly all actives have a fitted effect of over 40% in size
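Compounds were tested as concentration series (qHTS) against purified P. pyralis luciferase with luciferin and 10 uM ATP in 50 mM imidazole pH 7.2, 50 mM KCl, 7 mM MgCl2, 0.01% Tween 20, 0.05% BSA. Luminescence was read after 8 min at ambient temperature.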
TSHR agonist – activates the human thyroid stimulating hormone receptor. P16473. HEK293-CNG-TSHR cells (CNG channel as cAMP sensor), membrane potential dye, cAMP. Potency, µM (titrated, usually from 57.1 µM), most hits filed as activators. 73,000 tested, 0.48% active; active = well fitted activation curve with a large enough effect in the main read-out, with a control signal flat, not every such curve was filed as active; inconclusive = small, poorly fitted or top-dose-only effect, or a change in a side signal; inactive = no such curve, though single readings can be large or run the other way; reference of the percent scale not stated here;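 also: the control signal comes from parental cells without the receptor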
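HEK 293 cells stably expressing TSHR and a cAMP-gated CNG channel; parental CNG-only cells as counterscreen. Cells preloaded 60 min with membrane potential dye plus 100 uM RO 20-1724, then compound 30 min; fluorescence read at 590 nm.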
Numbers stand for hits; – = inactive; ? = inconclusive; · = no result given; [ ] = dose if it differs, or a comment. The list is not random: actives were taken first. Their share in the collection is about 7.8%. Unless noted, calls follow the shape of the dose curve; as a rule, active = well fitted curve in the direction sought with a large enough effect; inconclusive = small, poorly fitted or top-dose-only effect, or another doubt; inactive = no such curve, though single readings can be large; an effect the other way counts as inactive or inconclusive.

SMILES | 15-hLO inh | Tau filament bind | HEK293 cAMP ctrl | PK Bst | FLuc inh | TSHR agonist
Cc1cc(C)nc(SCc2nnc(SCC(=O)Nc3cc(C(F)(F)F)ccc3Cl)o2)n1 | – | – | ? | – | – | ?
O=C1c2ccccc2C(=O)C12Cc1ccccc1N1CCN(c3ccccc3)CC12 (stereo not drawn) | – | 10µM | – | – | – | ·
COc1ccc(C2C(C(C)=O)=C(C)N=c3s/c(=C/c4ccc5c(c4)OCO5)c(=O)n32)cc1 (stereo not drawn) | – | ? | – | – | – | –
COCCn1c(C)cc(C(=O)COC(=O)c2ccc3ncsc3c2)c1C | ? | – | – | · | 25µM | –
CCN1C(=O)c2cccc3c(S(=O)(=O)Nc4ccccc4OC)ccc1c23 | – | 20µM | ? | – | – | ?
COc1ccccc1N(CCC#N)C(=O)CSc1ccc2c(c1)OCCO2 | – | – | – | – | – | 25µM
CC(C)C[C@@H](CC(=O)N[C@@H](CCCN)CC(=O)N[C@@H]1CCCC[C@H]1C(=O)N[C@H](CC(=O)N[C@@H](CCC(=O)O)CC(=O)O)Cc1ccccc1)NC(=O)[C@@H]1CCCC[C@H]1N | · | – | ? | · | · | ?
C[C@@]1(C(NC(=O)c2cccs2)c2ccc(-c3ccccc3)cc2)C[C@H]1C1CCCCC1 (stereo partly drawn) | · | – | – | · | · | –
CCCn1c(C)nc2c(NCCN3CCCCC3)nc(C)nc21 | – | – | – | · | · | –
c1ccc(CNc2nc3ccccc3[nH]2)cc1 | – | – | – | ? | 13µM | –
O=C1C(=O)N(Cc2ccc(Cl)c(Cl)c2)c2ccccc21 | 10µM | 31.6µM | ? | · | – | ?
CN(C)C(=O)c1ccc(-c2ccc3ncnc(NCCN4CCOCC4)c3c2)cc1 | – | – | – | · | –[2.29 µM] | –
CCCn1c(SCC(=O)Nc2nnc(CC)s2)nc2c1c(=O)n(C)c(=O)n2C | – | – | – | – | – | –
CC(=O)CSCc1ccccn1 | –[11.4 µM] | –[11.4 µM] | –[11.4 µM] | · | –[11.4 µM] | ·
Cc1nn2cc(-c3ccccc3)nc2s1 | 25µM | – | – | ? | 10µM | –
O=P(O)(OCc1ccccc1)OCc1ccccc1 | – | – | ? | · | · | ?
COCCNC(=O)c1ccc(Cc2nc3ccccc3[nH]2)cc1 | – | · | – | · | · | –
O=C(CSc1nc2c(c(=O)n1-c1ccc(Cl)cc1)SCC2)Nc1ccc2c(c1)OCCO2 | – | – | – | · | – | –
COC(=O)[C@@]1(Cc2ccc(F)cc2)[C@H]2c3cc(C(=O)N4CCCC4)n(Cc4ccc(S(C)(=O)=O)cc4)c3C[C@H]2CN1C(=O)c1ccccc1 | · | – | 16µM | · | · | ?
CCCn1c(C)cc(C(=O)COC(=O)c2ccc(Cl)c(S(=O)(=O)N3CCCC3)c2)c1C | – | – | ? | ? | 13µM | ?
NC(=S)N/N=C\c1c[nH]c2ccccc12 | –[11.4 µM] | –[11.4 µM] | –[11.4 µM] | · | –[11.4 µM] | –[11.4 µM]
CCC(=O)/C=C/C1C(C)=CCCC1(C)C (stereo not drawn) | 25µM | – | – | · | · | –
O=C(CN(Cc1ccco1)C(=O)CNS(=O)(=O)c1ccccc1)NCc1ccccc1 | – | – | – | – | – | 20µM
Cn1c(C(=O)OC(C(=O)NC2CCCC2)c2ccncc2)cc2sccc21 (stereo not drawn) | – | – | ? | – | – | ?
O=C1C(C=NCc2ccco2)=C(O)c2ccccc21 | – | 25.1µM | – | · | 12.6µM | –
SMILES | 15-hLO inh | Tau filament bind | HEK293 cAMP ctrl | PK Bst | FLuc inh | TSHR agonist
O=S1(=O)c2cccc3cccc(c23)N1Cc1ccc(-c2nnco2)cc1 | – | – | ? | 1.5 | – | ?
CC1=CC(=O)CC(C)(C)C1(O)/C=C/C(C)=C\C(=O)O (stereo not drawn) | – | – | – | · | · | ?
COc1cccc(Cn2c(=O)c(-c3cc(F)cc(F)c3)nc3cncnc32)c1 | – | 12.6µM | – | · | –[11.4 µM] | ?
Fc1ccc(-c2nnc3sc(C4COc5ccccc5O4)nn23)cc1 (stereo not drawn) | – | – | 25µM | · | – | ?
COC(=O)C1=C(C)N(C)C(C)=C(C(=O)OC)C1c1ccncc1 | – | – | – | – | – | –
O=C(CCCCCN1C(=O)c2ccccc2C1=O)NCc1ccco1 | – | – | – | – | – | –
c1cncc(CNc2nc(-c3cccnc3)nc3ccccc23)c1 | – | – | – | · | –[2.29 µM] | 25µM
COc1cccc(C2CC(c3ccccc3Cl)Nc3ncnn32)c1 (stereo not drawn) | – | – | – | 8.4 | – | –
c1ccc2c[n+](CCCC[n+]3ccc4ccccc4c3)ccc2c1 | –[11.4 µM] | 3.2µM | –[11.4 µM] | · | –[11.4 µM] | –[11.4 µM]
COC1=CC(=O)C[C@@H](C)[C@@]12Oc1c(Cl)c(OC)cc(OC)c1C2=O | · | ? | – | · | –[11.4 µM] | ·
O=C(OCc1nc2ccccc2s1)C1CCN(S(=O)(=O)c2cccs2)CC1 | – | – | – | – | 32µM | –
CCOC(=O)C1=C(C)NC(=O)NC1c1ccc2c(c1)OCO2 (stereo not drawn) | · | · | · | – | – | ·
CNc1nn(-c2cccc(Cl)c2)nc1N | – | 16µM | – | · | – | –
CCOc1ccc2nc(NC(=O)CSc3nnc(-c4ccncc4)n3CC3CCCO3)sc2c1 (stereo not drawn) | – | – | – | 4.7 | 2.5µM | –
Cc1nc(NC2CCCCC2)c2nc(-c3ccccc3)n(CCCN3CCCCC3C)c2n1 (stereo not drawn) | – | – | ? | · | · | ?
O=C(NCCO)c1nc(NCCO)c2ccccc2n1 | – | – | – | – | – | –
COc1ccc(Cn2c(C3CC3)nc3ccc(NC(C)=O)cc3c2=O)cc1 | – | – | – | · | 20µM | ·
CCN1CCCC1Cn1c(-c2ccccc2)nc2c(N3CCOCC3)nc(C)nc21 (stereo not drawn) | – | – | – | · | · | ·
CCn1cnc2sc(C(=O)N(Cc3ccc(N(C)C)cc3)Cc3ccco3)c(C)c2c1=O | – | – | – | – | – | ·
CC(C)[C@@H](OCc1ccccc1)[C@H](C)/C=N\O[C@@H](C)c1cn([C@@H]2COC[C@@H]2O)nn1 | –[11.4 µM] | · | –[11.4 µM] | · | –[11.4 µM] | –[11.4 µM]
COCOc1ccc(Br)cc1C(=O)[C@H]1O[C@H]1c1cccc(OC)c1 | –[11.4 µM] | · | ? | · | –[11.4 µM] | ?
Cc1ccc(C(CC(=O)c2ccco2)SCCO)cc1 (stereo not drawn) | – | – | – | · | 25.1µM | –
COc1ccc(-c2c3c(=O)n(C)c(=O)n(C)c3cn2-c2cc(OC)ccc2OC)cc1 | – | – | – | – | – | 25µM
COC(=O)[C@@H]1C[C@H]1[C@@H](NC(=O)OCc1ccccc1)c1ccccc1 | · | – | ? | · | · | ?
COc1cccc2[nH]c3c(N4CCCC(C)C4)ncnc3c12 (stereo not drawn) | ? | – | – | · | 13µM | –
SMILES | 15-hLO inh | Tau filament bind | HEK293 cAMP ctrl | PK Bst | FLuc inh | TSHR agonist
CCN(CC)C(=O)c1cc2sc3ccccc3c2s1 | 25µM | – | ? | · | ? | ?
CCn1c(CSc2nc3ccccc3s2)nc2ccccc21 | –[11.4 µM] | –[11.4 µM] | 4µM | · | – | ?
CC(C)C[C@@H](CC(=O)N[C@@H](CCC(=O)O)CC(=O)O)NC(=O)[C@@H]1CNCC[C@H]1NC(=O)C[C@@H](NC(=O)C[C@H](Cc1c[nH]c2ccccc12)NC(=O)[C@@H]1CNCC[C@H]1N)C(C)C | · | – | – | · | · | –
O=C(O)C[C@H](NC(=O)CP(=O)(O)O)C(=O)O.[NH-][C@@H]1CCCC[C@@H]1[NH-].[Pt] | –[11.4 µM] | –[11.4 µM] | –[11.4 µM] | · | –[11.4 µM] | –[11.4 µM]
COC(=O)COc1ccc(S(=O)(=O)NCc2ccco2)cc1Cl | – | – | – | – | – | –
O=C(CSc1ncc(-c2ccccc2)n1-c1ccccc1)NCc1ccco1 | – | – | 31.6µM | – | – | ?
